From PubChem BioAssay (NCI)
This is part of a sample that, as a whole, favours compounds with a hit. Of some 83,000 tested, about 20% had one in any assay.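 A percent growth of 40 corresponds to 60% growth inhibition; 0 means no net growth; -100 means all cells died. Active threshold: below 10.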 Active and inactive are the calls of the source.

Assays:
Assay in all cases: NCI-60 one-dose screen, 48 h (100 = growth as untreated, 0 = no growth, -100 = all killed)
Details in all cases: 10 µM unless noted
HCT-15 colon = test system: HCT-15 colon
HT29 colon = test system: HT29 colon
SNB-19 CNS = test system: SNB-19 CNS
U251 CNS = test system: U251 CNS
PC-3 prostate = test system: PC-3 prostate
SK-MEL-5 melanoma = test system: SK-MEL-5 melanoma
UACC-62 melanoma = test system: UACC-62 melanoma
LOX IMVI melanoma = test system: LOX IMVI melanoma
SK-MEL-28 melanoma = test system: SK-MEL-28 melanoma
EKVX NSCLC = test system: EKVX NSCLC
SN12C renal = test system: SN12C renal
UO-31 renal = test system: UO-31 renal
TK-10 renal = test system: TK-10 renal
ACHN renal = test system: ACHN renal
CAKI-1 renal = test system: CAKI-1 renal
A498 renal = test system: A498 renal
MOLT-4 leukemia = test system: MOLT-4 leukemia
SK-MEL-2 melanoma = test system: SK-MEL-2 melanoma
CCRF-CEM leukemia = test system: CCRF-CEM leukemia

Measured: growth

COc1ccc(-c2c(N)n[nH]c2-c2cc(OC)c(OC)c(OC)c2)cc1
inactive: HCT-15 colon 24.6% | SNB-19 CNS 35.9% | U251 CNS 23.5% | PC-3 prostate 40.9% | UACC-62 melanoma 25.7% | LOX IMVI melanoma 43.2% | SK-MEL-28 melanoma 50.4% | EKVX NSCLC 48% | SN12C renal 38.5% | UO-31 renal 27.3% | TK-10 renal 59.8% | ACHN renal 40% | CAKI-1 renal 57% | MOLT-4 leukemia 25.4%
active: HT29 colon 4.25% | SK-MEL-5 melanoma 0.844% | A498 renal -3.53%

CCCCCCCC[C@@H](O)CC(=O)N[C@@H](CC(N)=O)C(=O)N[C@@H](CCC(N)=O)C(=O)N[C@@H](CC(=O)c1cc(C)cc(O)c1C(=O)c1c(O)cccc1O)CC(C)C
inactive: HCT-15 colon 45.6% | SNB-19 CNS 23.8% | PC-3 prostate 10.8% | SK-MEL-5 melanoma 16.1% | LOX IMVI melanoma 12.5% | SK-MEL-2 melanoma 51.9% | EKVX NSCLC 61.1% | SN12C renal 25.4% | UO-31 renal 63.2% | ACHN renal 31.9% | CAKI-1 renal 40.6% | CCRF-CEM leukemia 11.6% | MOLT-4 leukemia 14%
active: HT29 colon 2.56% | U251 CNS 4.49% | UACC-62 melanoma 0.947% | TK-10 renal -6.12% | A498 renal -3.25%

Cc1ccc(S(=O)(=O)n2cc(C(=O)C(=O)Nc3ccncc3)c3ccccc32)cc1
active: HT29 colon 6.07%
inactive: HCT-15 colon 24.9% | SNB-19 CNS 45.7% | U251 CNS 33.7% | PC-3 prostate 55.1% | SK-MEL-5 melanoma 11.2% | UACC-62 melanoma 32.4% | LOX IMVI melanoma 45.2% | SK-MEL-28 melanoma 52% | EKVX NSCLC 55.8% | SN12C renal 39.8% | UO-31 renal 43.1% | TK-10 renal 87.9% | ACHN renal 52.3% | CAKI-1 renal 42.1% | A498 renal 74.1% | MOLT-4 leukemia 50.7%

COc1ccc(Nc2ncccc2C(=O)NCc2cn(Cc3cccc(Oc4ccccc4)c3)nn2)cc1
inactive: HCT-15 colon 32.2% | HT29 colon 12.6% | SNB-19 CNS 61.2% | U251 CNS 46.2% | PC-3 prostate 54.7% | SK-MEL-5 melanoma 16.3% | UACC-62 melanoma 35.3% | LOX IMVI melanoma 47.7% | SK-MEL-28 melanoma 63.3% | EKVX NSCLC 40.1% | SN12C renal 47.5% | UO-31 renal 40.9% | ACHN renal 51.2% | CAKI-1 renal 42.3% | A498 renal 27.5% | MOLT-4 leukemia 48%

O=S(=O)(c1ccc(OCCO)cc1)c1ccc(OCCO)cc1
active: CCRF-CEM leukemia -21.9%
inactive: HCT-15 colon 99% | HT29 colon 97.6% | SNB-19 CNS 108% | U251 CNS 93.2% | PC-3 prostate 85% | SK-MEL-5 melanoma 89.7% | UACC-62 melanoma 101% | LOX IMVI melanoma 105% | SK-MEL-28 melanoma 79% | EKVX NSCLC 108% | SN12C renal 106% | UO-31 renal 80.6% | TK-10 renal 94.6% | ACHN renal 102% | CAKI-1 renal 98.9% | A498 renal 107% | MOLT-4 leukemia 83.2%

O=C(Nc1cccc(-n2cc(-c3ccncc3)c(-c3ccc(Cl)c(O)c3)n2)c1)Nc1ccc(Cl)c(Cl)c1
inactive: HCT-15 colon 19.8% | HT29 colon 45.9% | SNB-19 CNS 30.3% | U251 CNS 12.4% | UACC-62 melanoma 14.9% | LOX IMVI melanoma 21.9% | SK-MEL-28 melanoma 24.6% | SN12C renal 18% | ACHN renal 12.8% | CAKI-1 renal 22.5% | A498 renal 31.1% | CCRF-CEM leukemia 13.7%
active: PC-3 prostate 5.43% | SK-MEL-5 melanoma -40.2% | SK-MEL-2 melanoma -25.4% | TK-10 renal 7.16% | MOLT-4 leukemia 7.64%

Nc1cc2c(cc1C(=O)c1cccc(F)c1)OCCO2
inactive: HCT-15 colon 93.9% | HT29 colon 100% | SNB-19 CNS 97.1% | U251 CNS 94% | PC-3 prostate 94.9% | SK-MEL-5 melanoma 109% | UACC-62 melanoma 104% | LOX IMVI melanoma 95.6% | SK-MEL-28 melanoma 105% | EKVX NSCLC 92.5% | SN12C renal 90.1% | UO-31 renal 68.8% | TK-10 renal 94% | ACHN renal 105% | CAKI-1 renal 88.4% | A498 renal 96.5%

CC(=O)Oc1cccc(S(=O)(=O)n2cc(C(=O)C(=O)Nc3ccncc3)c3ccccc32)c1
inactive: HCT-15 colon 80.1% | HT29 colon 86.1% | SNB-19 CNS 92.9% | U251 CNS 93.1% | PC-3 prostate 81.4% | SK-MEL-5 melanoma 73.5% | UACC-62 melanoma 70.8% | LOX IMVI melanoma 86.6% | SK-MEL-28 melanoma 104% | EKVX NSCLC 51.4% | SN12C renal 85.1% | UO-31 renal 75.3% | TK-10 renal 102% | ACHN renal 88% | A498 renal 63.3% | MOLT-4 leukemia 90.9%

O=C(Nc1ccncc1)C(=O)c1cn(S(=O)(=O)c2ccc(Br)cc2)c2ccccc12
inactive: HCT-15 colon 31% | HT29 colon 11.6% | SNB-19 CNS 64.6% | U251 CNS 42.7% | PC-3 prostate 68.4% | SK-MEL-5 melanoma 14.5% | UACC-62 melanoma 38.3% | LOX IMVI melanoma 41.6% | SK-MEL-28 melanoma 60.6% | EKVX NSCLC 44.5% | SN12C renal 46.3% | UO-31 renal 52.7% | TK-10 renal 98.2% | ACHN renal 58% | CAKI-1 renal 40.6% | A498 renal 47.3% | MOLT-4 leukemia 44.3%

c1coc(CNc2ccnc(Nc3ccc(OCCN4CCCCC4)cc3)n2)c1
inactive: HCT-15 colon 89.6% | HT29 colon 57.6% | SNB-19 CNS 97.3% | U251 CNS 85.8% | PC-3 prostate 82.9% | SK-MEL-5 melanoma 80.3% | UACC-62 melanoma 93.6% | LOX IMVI melanoma 82.6% | SK-MEL-2 melanoma 104% | EKVX NSCLC 95.1% | SN12C renal 78% | UO-31 renal 71.2% | TK-10 renal 107% | ACHN renal 100% | CAKI-1 renal 92.3% | A498 renal 59.8% | CCRF-CEM leukemia 81.4%

O=C(NCc1cn(Cc2cccc(Oc3ccccc3)c2)nn1)c1cccnc1Nc1ccc(F)cc1
inactive: HCT-15 colon 31.3% | HT29 colon 38.3% | SNB-19 CNS 72.9% | U251 CNS 55.3% | PC-3 prostate 89.3% | SK-MEL-5 melanoma 40.8% | UACC-62 melanoma 43% | LOX IMVI melanoma 54.4% | SK-MEL-28 melanoma 72.4% | EKVX NSCLC 61.8% | SN12C renal 44.4% | UO-31 renal 59.3% | TK-10 renal 83.8% | ACHN renal 72.3% | CAKI-1 renal 53.9% | A498 renal 26.5%

O=C(Nc1ccc2c(c1)OCCO2)C(=O)c1c[nH]c2ccccc12
active: HT29 colon 4.06%
inactive: HCT-15 colon 33.5% | SNB-19 CNS 46.9% | U251 CNS 34% | PC-3 prostate 28.9% | SK-MEL-5 melanoma 29.7% | UACC-62 melanoma 33.1% | LOX IMVI melanoma 36.1% | SK-MEL-28 melanoma 53% | EKVX NSCLC 52.9% | SN12C renal 42.4% | UO-31 renal 50.9% | TK-10 renal 75.1% | ACHN renal 57.4% | A498 renal 26.3% | MOLT-4 leukemia 16.8%

O=C(Nc1ccc2c(c1)OCO2)C(=O)c1c[nH]c2cc(F)ccc12
active: LOX IMVI melanoma 8.88%
inactive: HCT-15 colon 57.2% | HT29 colon 62% | SNB-19 CNS 85.1% | U251 CNS 58.4% | PC-3 prostate 63.8% | SK-MEL-5 melanoma 58% | UACC-62 melanoma 22% | SK-MEL-28 melanoma 30.7% | EKVX NSCLC 72.4% | SN12C renal 79.5% | UO-31 renal 71.2% | TK-10 renal 72.7% | ACHN renal 44.9% | CAKI-1 renal 32.7% | A498 renal 55% | MOLT-4 leukemia 63.1%

O=C(Nc1ccncc1)C(=O)c1cn(S(=O)(=O)c2ccc(Oc3ccccc3)cc2)c2ccccc12
inactive: HCT-15 colon 88.6% | HT29 colon 101% | SNB-19 CNS 98.6% | U251 CNS 94% | PC-3 prostate 85.7% | SK-MEL-5 melanoma 98.2% | UACC-62 melanoma 79.1% | LOX IMVI melanoma 91.3% | SK-MEL-28 melanoma 110% | EKVX NSCLC 42.3% | SN12C renal 84.9% | UO-31 renal 62.3% | TK-10 renal 102% | ACHN renal 86.3% | A498 renal 34.7%

COc1ccc(NC(=O)c2cc(OC)c(OC)c(OC)c2)cc1O
inactive: HCT-15 colon 35% | HT29 colon 10.7% | SNB-19 CNS 52.1% | U251 CNS 40.4% | PC-3 prostate 25.9% | SK-MEL-5 melanoma 22.8% | UACC-62 melanoma 30.8% | LOX IMVI melanoma 43.3% | SK-MEL-28 melanoma 56% | EKVX NSCLC 97.1% | SN12C renal 43.4% | UO-31 renal 66.8% | TK-10 renal 88.9% | ACHN renal 57.6% | CAKI-1 renal 46.8% | A498 renal 46% | MOLT-4 leukemia 64.4%

C=C1CCC[C@]2(C)CCC[C@H](C)[C@@H](OC(C)=O)[C@@H]3OC(=O)C(=C)[C@@H]3C[C@H]1O2
inactive: HCT-15 colon 65.9% | HT29 colon 67.8% | SNB-19 CNS 88.9% | U251 CNS 72.5% | PC-3 prostate 53% | SK-MEL-5 melanoma 72.7% | UACC-62 melanoma 58% | LOX IMVI melanoma 72.2% | SK-MEL-28 melanoma 95.2% | EKVX NSCLC 77.3% | SN12C renal 68.5% | UO-31 renal 87.1% | TK-10 renal 109% | ACHN renal 80.1% | CAKI-1 renal 69.4% | A498 renal 68.7% | MOLT-4 leukemia 64%

Fc1ccc(-c2nc(-c3nc4ncccc4[nH]3)cc3c2[nH]c2ccccc23)cc1F
inactive: HCT-15 colon 54.7% | HT29 colon 39.1% | SNB-19 CNS 102% | U251 CNS 81.9% | PC-3 prostate 73.3% | SK-MEL-5 melanoma 28.3% | UACC-62 melanoma 79.9% | LOX IMVI melanoma 48.5% | SK-MEL-28 melanoma 94% | SK-MEL-2 melanoma 83.1% | SN12C renal 72.5% | ACHN renal 83% | A498 renal 88.4% | CCRF-CEM leukemia 67.2% | MOLT-4 leukemia 49.8%

COC(=O)c1nc(-c2ccccc2)oc1S(=O)(=O)N1CCN(c2cccc(Cl)c2)CC1
active: CCRF-CEM leukemia 4.91%
inactive: HCT-15 colon 65.5% | HT29 colon 50.8% | SNB-19 CNS 63.6% | U251 CNS 72.2% | PC-3 prostate 82% | SK-MEL-5 melanoma 99.3% | UACC-62 melanoma 79.7% | LOX IMVI melanoma 44.3% | SK-MEL-2 melanoma 90% | EKVX NSCLC 93.4% | SN12C renal 74.5% | UO-31 renal 62.9% | TK-10 renal 89.4% | ACHN renal 84.8% | CAKI-1 renal 32.6% | A498 renal 111% | MOLT-4 leukemia 39.3%
